# Screens from PubChem BioAssay.
# The list is not random: actives were taken first. Their share in the collection is about 19%.
# Marburg entry inh: Marburg virus entry inhibition; AID 540276; Marburg virus pseudotyped entry inhibition, cell reporter; Potency, µM (doses to about 37.8 µM), for inactives: at the highest dose activity change, negative = inhibition, usual class: inhibitors; 1.8% of 300,000 active; calls by dose curve; tested in HEK293 cells; note: potency is the fitted concentration of half-maximal effect; % is set by controls: 0 for no effect and ±100 for the full control effect
# Pf growth 48h: P. falciparum growth inhibition at 48 hours (one generation); P. falciparum luciferase growth in erythrocytes, 48 h; Potency, µM (highest dose often 28.7 µM), for the others: top-dose activity change, negative = inhibition, most hits filed as inhibitors; AID 504832; 5.9% of 310,000 active; note: potency is the fitted concentration of half-maximal effect; % is set by controls: 0 for no effect and ±100 for the full control effect
#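 A one-generation exposure of luciferase-tagged malaria parasites in RPMI 1640/Albumax erythrocyte culture, 37 C and 5% CO2. Inhibition is inferred from decreased luminescence after adding detection reagent.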
# LASV entry inh: Lassa virus entry inhibition; Lassa virus pseudotype entry inhibition, cell reporter; AID 540256; Potency, µM (doses to about 37.9 µM), inactives show at the highest dose activity change, negative = inhibition, most hits filed as inhibitors; 1.2% of 300,000 active; calls by dose curve; tested in HEK293 cells; note: potency is the fitted concentration of half-maximal effect; % is set by controls: 0 for no effect and ±100 for the full control effect; nearly all actives have a fitted effect of over 50% in size
# Cycloheximide cs: counter-screen for Shiga toxin inhibitors: cycloheximide protein synthesis inhibition; cell reporter, cycloheximide protein synthesis inhibition counterscreen; max response, %; 12% of 300,000 active; AID 2314; in the data active = max response mostly above about 13%, no sharp cut-off; inactive = mostly below about 14%; note: read at 38.3 µM for the half of the compounds with a filed dose; 0% is about no effect
# Shiga toxin inh: Shiga toxin inhibition; Vero cells, Shiga toxin protein synthesis inhibition reporter; inhibition, % at 38.7 µM; 9.2% of 290,000 active; AID 2315; in the data active = inhibition mostly above about 28%, no sharp cut-off; inactive = mostly below about 43%; note: 0% is about no effect
# Pf growth 96h: inhibits malaria parasite growth, 96 h. Potency, µM (doses to about 28.7 µM), inactives show at the highest dose activity change, negative = inhibition, most hits filed as inhibitors. P. falciparum luciferase reporter growth, 96 h. AID 504834. 6.9% of 320,000 active; note: potency is the fitted concentration of half-maximal effect; % is set by controls: 0 for no effect and ±100 for the full control effect
#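 Cell-based qHTS: luciferase-tagged P. falciparum in erythrocytes (2% hematocrit, 0.05% parasitemia final) incubated with compounds for 96 hours, 37 C, 5% CO2; luciferase detection reagent then added and luminescence measured.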
# * marks the source's active call; other numbers are inactive results; ? = inconclusive; . = not tested or not shown; [ ] = remark or other dose. Unless noted, calls come from the whole dose curve; as a rule, active = well fitted inhibition curve with a large enough effect; inconclusive = small, poorly fitted or top-dose-only effect, or another doubt; inactive = no such curve, though single readings can be large or run the other way.
SMILES,Marburg entry inh,Pf growth 48h,LASV entry inh,Cycloheximide cs,Shiga toxin inh,Pf growth 96h
CC(=O)c1c(C)oc2c1cc(O)c1ccccc12,.,33%,.,20*,31,28%
c1ccc2c(CCNC3=NCCC3)c[nH]c2c1,-3%,?,14%,0,17,.
CC(=O)Nc1ccc(NC(=O)c2ccc3c(c2)N(Cc2cccc(Cl)c2)C(=O)c2ccccc2S3(=O)=O)cc1,?,.,-18%[46.1 µM],.,.,.
Cc1cccc(NC(=S)NC(=O)CCc2ccccc2)c1,8%,17%,?,18*,72*,?
COC(=O)COn1c(-n2nc(C)cc2C)nc2ccccc2c1=O,10%,9.3µM*,-4%,-6,-18,.
CCCNC(=O)COC(=O)c1ccc(N2CCCC2)c([N+](=O)[O-])c1,5%[46.1 µM],18%,3%,20,20,21%
COc1ccc(Cl)cc1NS(=O)(=O)c1ccc2c(c1)NC(=O)CCS2,.,17%,.,-1,10,7.4µM*
COc1cccc(C(=O)NCCNC(=O)c2ccccn2)c1,-15%[46.1 µM],4%,14%[46.1 µM],-4,-7,13%
N#CCOc1ccccc1P(=O)(c1ccccc1)c1ccccc1,.,2%[0.00184 µM],.,-1,-5,-20%
CCOc1cc(C2c3c(oc4cc(C)c(Cl)cc4c3=O)C(=O)N2Cc2ccco2)ccc1O (centres undefined),?,?,2%,-2,-6,45%
Cc1ccc2oc(C(=O)Nc3ccc(S(=O)(=O)N4CCCCC4C)cc3)cc(=O)c2c1 (centres undefined),14%[46.1 µM],.,22%[46.1 µM],.,.,.
Oc1ccc(N2CCN(Cc3cc4c(cc3Br)OCCO4)CC2)cc1,8%[46.1 µM],12µM*,0%[46.1 µM],-3,-2,13µM*
O=C1c2ccccc2NC(c2ccc(O)c(O)c2)N1c1ccccc1Cl (centres undefined),.,7%,.,27*,41*,-9%
CC(C)(C)N1CC(COc2ccccc2)OC1=O (centres undefined),?,45%,21%,21*,23,29%
Cc1cc(OC(C)C(=O)NCc2cccnc2)c2c3c(c(=O)oc2c1)CCC3 (centres undefined),9%[46.1 µM],?,?,-2,-3,10µM*
Cc1oc(-c2ccc(Cl)cc2)nc1CS(=O)CC(=O)NCCN1CCCC1 (centres undefined),.,.,.,-4,-22,?
Cc1ccc(-c2nc(NCc3ccco3)c3ccccc3n2)cc1,2%,6%,?,69*,36*,2%
CC1CN(C(=O)CSc2nnc(-c3ccc(Cl)cc3)n2C)CC(C)O1 (centres undefined),0%,3%,1%,20*,55,31%
CN(C)C(=O)C12CCC(C)(c3nc4ccccc4nc31)C2(C)C (centres undefined),5%,-26%,5%,4,-7,2.6µM*
CCOC(=O)N1CCC(NC(=O)CSCc2cnn(-c3ccccc3)c2-n2cccc2)CC1,-20%,?,?,-1,12,2%
O=C(/C=C/c1ccccc1[N+](=O)[O-])N1CCCCC1,4%,36%,2%,20,66*,12%[5.75 µM]
C=CCc1ccc(OCCOc2ccc(/C=N/n3cnnc3)cc2OCC)c(OC)c1,0%,-2%,-1%,7,-13,.
CCOC(=O)N1CCN(C(=O)c2cc(C)c3c(C)nn(-c4ccccc4)c3n2)CC1,-15%,?,0%,-3,-4,31%
CCCCC/C=C\C/C=C\C/C=C\C/C=C\CCCC(=O)NCCc1ccc(O)c(O)c1,.,.,.,19,45,.
CCN(CC)S(=O)(=O)c1cc(C(=O)NC2=NCCS2)ccc1Cl,13%,.,10%,1,-2,0%
SMILES,Marburg entry inh,Pf growth 48h,LASV entry inh,Cycloheximide cs,Shiga toxin inh,Pf growth 96h
CC1CCN(CCCNC(=O)c2n[nH]c(=O)c3ccccc23)CC1,7%[46.1 µM],21%,-9%,-4,-19,12µM*
COCc1cc(=O)[nH]c(Nc2nc3ccccc3o2)n1,?,?,?,61*,65*,-16%
O=C1c2ccccc2C(O)N1c1ccc(Cl)cc1 (centres undefined),0%,.,.,-1,26,?
Cc1cccc(NC(=O)COC(=O)c2ccccn2)c1,10%[46.1 µM],16%,-1%[46.1 µM],-2,-8,0%
CCCNC(=O)OCCC12CC3CC(CC(C3)C1)C2,?,18%,?,59*,25*,67%
CC(=O)c1ccc(OCCCC(=O)N2CCN(S(=O)(=O)c3ccc(C(C)C)cc3)CC2)cc1,-20%,9.3µM*,?,.,.,5.2µM*
CC(=O)c1ccc(NC(=O)C(C)Sc2nnnn2C)cc1 (centres undefined),24%,?,53%[14.3 µM],8,-7,-7%[5.75 µM]
O=[N+]([O-])c1cccc(/C=N/N=C\c2ccccc2)c1,?,-10%,20%[46.1 µM],36*,56*,13µM*
Cc1ccc(S(=O)(=O)Nc2nc3ccccc3nc2NCc2ccco2)cc1,?,118%,-2%,59*,74*,.
COCCCNc1nc(N)c([N+](=O)[O-])c(NCc2ccccc2)n1,.,?,.,11,12,?
c1ccc(CSCc2ccccc2)cc1,.,-30%,.,.,.,7%
CCOc1ccc(CCNC(=O)CCCc2cc(-c3ccc(OCC)cc3)on2)cc1,?,.,-30%[46.1 µM],.,.,.
Cc1cccc(C)c1OCC(=O)Nn1c(COc2ccccc2)nc2ccccc2c1=O,-25%,.,-12%,-7,-15,-21%
O=C(Cn1ncc2c1-c1ccccc1OC2)N1CCN(c2ccccc2)CC1,10%[46.1 µM],.,.,.,.,.
COC(=O)c1cc2sc(Cl)cc2n1CC(=O)Nc1ccc(OC)c(OC)c1OC,?,0.41µM*,-13%,-3,16,21%
CC(C)c1nnc(NC(=O)c2sc3ccccc3c2Cl)s1,-27%,115%,5%,29*,67*,13%
COc1nccc(C(F)(F)F)c1C(=O)NC(=O)Nc1c(C)cccc1C,-10%,?,5%,1,-3,?
COC(=O)C1=C(c2cccc(OCc3ccccc3)c2)C[C@@H]2CC[C@H]1N2C(=O)NCCOc1ccccc1,.,9.3µM*,.,.,.,?
O=C(CN1CCN(Cc2ccccc2)CC1)N/N=C/c1ccc(Br)s1,?,-8%,?,7,11,-3%
COC(=O)c1ccc(NC(c2ccc(Cl)cc2)P(=O)(OC)OC)cc1 (centres undefined),?,20%,13%,32*,20,5%
